Laboratory results from PubChem BioAssay (NCI).
Compounds without any hit were thinned out: in the full panel of roughly 79,000, 15% have a hit. Rule as the data show it: active = growth inhibition above about 70%; inactive = the rest.

Tests used:
[1] = NCI Yeast Anticancer Drug Screen. Data for the rad50 strain (AID 155);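 also: 0% = growth of vehicle-only cultures of the same strain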; conditions: S. cerevisiae rad50 strain growth inhibition; at 50.0 µM; hits give high values
Outline: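 Inhibition values express reduced yeast growth in compound-treated cultures relative to vehicle-treated controls.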

[2] = NCI Yeast Anticancer Drug Screen. Data for the mec2-1 strain (AID 157); conditions: S. cerevisiae mec2-1 strain, at 50.0 µM, hits give high values
Outline: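 Yeast mec2-1 mutant treated with compound. Readout: growth inhibition vs vehicle controls.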

[3] = NCI Yeast Anticancer Drug Screen. Data for the sgs1 mgt1 strain (AID 161);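 also: 0% = growth of cultures given vehicle only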; conditions: S. cerevisiae sgs1 mgt1 strain, at 50.0 µM, hits give high values
Outline: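 Genetically altered yeast, compound exposure, growth inhibition relative to vehicle.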

[4] = NCI Yeast Anticancer Drug Screen. Data for the cln2 rad14 strain (AID 165);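 also: 0% = growth equal to vehicle treated cultures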; conditions: S. cerevisiae cln2 rad14 strain, at 50.0 µM, hits give high values
Outline: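 cln2 rad14 yeast strain; compound exposure; growth inhibition read vs vehicle controls.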

[5] = NCI Yeast Anticancer Drug Screen. Data for the bub3 strain (AID 167); conditions: S. cerevisiae bub3 mutant strain, at 50.0 µM, hits give high values
Outline: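 Steps: expose the mutant yeast strain to compound; grow alongside vehicle-treated cultures; measure growth; express inhibition against the vehicle cultures.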

[6] = NCI Yeast Anticancer Drug Screen. Data for the mlh1 rad18 strain (AID 175); conditions: S. cerevisiae mlh1 rad18 strain growth inhibition; at 50.0 µM; hits give high values
Outline: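 Yeast w/ defined DNA-repair lesions; compound exposure; growth vs vehicle controls → % inhibition.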

Measured: growth inhibition

O=C1CCCC2C(O)CCC[C@H]12 (stereo partly specified)
inactive: [1] -9% | [2] -2.9% | [3] -21.8% | [4] 1% | [5] -7.7% | [6] -1.9%

CCCCCCCCCCCCn1[nH]c(C)c(C(=S)SCCCCCCCC)c1=O
inactive: [1] -7.2% | [2] 1.05% | [3] -0.9% | [4] 1.45% | [5] 3% | [6] 7.3%

COC(=O)C(CCc1ccc([N+](=O)[O-])cc1)(CCc1ccc([N+](=O)[O-])cc1)C(C)=O
inactive: [1] 5.9% | [2] -10% | [3] 4.55% | [4] -19.9% | [5] 19.7% | [6] 28.6%

CC1(C)CCC2(CO)C(=C3C=CC4C5(C)CCC(O)C(C)(CO)C5CCC4(C)C3(C)CC2O)C1 (stereo unspecified)
inactive: [1] 0.45% | [2] -31.8% | [3] -0.75% | [4] -3.35% | [5] -9.5% | [6] 11.4%

CC(/C=C/C(=O)c1ccccc1)=C\C=N\N(C)c1ccccc1
inactive: [1] 17.2% | [2] 2.8% | [3] -1.05% | [4] -40.8% | [5] 4.95% | [6] 1.5%

CCOC(=O)CCCl
inactive: [1] 24% | [2] 15.6% | [3] -2.95% | [4] 30.2% | [5] 31.3% | [6] 12.8%

CC1=C(C(=O)Nc2ccccc2C)C(c2ccc(Cl)cc2)C(C(=O)Nc2ccccc2C)=C(C)N1
inactive: [1] -3.3% | [2] 2.6% | [3] -5.2% | [4] 14.4% | [5] -8% | [6] 0%

CCN(CC)CCCC(C)Nc1nncc2ccccc12 (stereo unspecified)
inactive: [1] -19.2% | [2] -2.1% | [3] 2.55% | [4] -17.3% | [5] -1.3% | [6] -8.95%

CC12CCC(C(Br)C1=O)C2(C)CBr (stereo unspecified)
inactive: [1] -9.8% | [2] 5.75% | [3] 20.4% | [4] 23.8% | [5] 9% | [6] -0.7%

NC(Cc1cccc(F)c1)C(=O)O (stereo unspecified)
inactive: [1] -1.3% | [2] -30.1% | [3] 6.7% | [4] -12.4% | [5] -9.1% | [6] 10%

OCC(CO)(CO)COCC(CO)(CO)CO
inactive: [1] 8.5% | [2] -25.1% | [3] 6.75% | [4] 10% | [5] -12.3% | [6] 13.1%

CC(=O)c1ccncc1
inactive: [1] -38.2% | [2] -0.7% | [3] 6.65% | [4] -27.4% | [5] -1.6% | [6] 20.6%

OCCN(CCO)c1ccc(-n2cnc3c(=S)nc[nH]c32)cc1
inactive: [1] -3.1% | [2] -3% | [3] 5.55% | [4] -43.8% | [5] 8.35% | [6] -4.15%

O=S=C1SC2CCCCC2S1 (stereo unspecified)
inactive: [1] 2.75% | [2] 4.15% | [3] -5.4% | [4] -9.05% | [5] -9.45% | [6] 8.1%

CCC1(c2ccccc2)NC(=O)N(N)C1=O (stereo unspecified)
inactive: [1] 0.4% | [2] 28.5% | [3] -8.8% | [4] 9.05% | [5] -0.75% | [6] 1.85%

CC(=O)OCN(C)N=Nc1ccc(C(C)=O)cc1
inactive: [1] -4.6% | [2] -11.3% | [3] -27.8% | [4] -22.7% | [5] 20.9% | [6] 5.45%

COc1cc2c(c(OC)c1OC)-c1ccc(S(C)(=O)=O)c(=O)cc1[C@@H](NC(C)=O)CC2
inactive: [1] 3.25% | [2] -7.1% | [3] 3.2% | [4] 4.7% | [5] -35% | [6] -44.4%

CCOC(=N)CC(=O)Nc1ccccc1CC
inactive: [1] 17.8% | [2] -0.05% | [3] 11.6% | [4] 4.05% | [5] 12.1% | [6] 20.9%

Cc1nc(C#N)c(=N)n(CCCO)c1-c1ccccc1
inactive: [1] 7.2% | [2] -8.45% | [3] 10.3% | [4] -28.5% | [5] 16.4% | [6] 5.15%

NC(=O)N/N=C/c1ccccc1N
inactive: [1] 5.85% | [2] -6.75% | [3] 0.95% | [4] -22.1% | [5] -8.65% | [6] -2.7%

COc1ccccc1CNCc1nc2ccccc2[nH]1
inactive: [1] 4.8% | [2] 2.6% | [3] 6.9% | [4] 13.2% | [5] 0.55% | [6] 36.6%

O=[N+]([O-])c1ccc(C2=Nc3ccccc3S(=O)C(c3ccccc3)C2)cc1 (stereo unspecified)
inactive: [1] 5.3% | [2] -27.3% | [3] 19.9% | [4] 3.45% | [5] 10.7% | [6] 20.6%

CCCCCCCCCCCCCC/C=N/Nc1ccc([N+](=O)[O-])cc1[N+](=O)[O-]
inactive: [1] 21.3% | [2] 24% | [3] 13.5% | [4] 6.25% | [5] -2% | [6] 22.8%

O=C(CN=Cc1ccccc1O)NCc1ccccn1
inactive: [1] -10.7% | [2] -5.9% | [3] 10.7% | [4] 10.1% | [5] -21.9% | [6] 21.3%

C[C@@H]1C[C@H](C)OC(CO)O1 (stereo partly specified) (tested in a mixture with another compound)
inactive: [1] 13.4% | [2] -1.3% | [3] 0.25% | [4] 12.2% | [5] -12.6% | [6] 19.3%

CN1C(=O)CC2C(=O)N(Cc3ccccc3)C(=O)C2C1=O (stereo unspecified)
inactive: [1] 14% | [2] -4% | [3] -0.8% | [4] 11.6% | [5] 1.3% | [6] -2.85%

CCCCc1ccc(-n2c(C)nc3[nH]cc(C)c3c2=N)cc1
inactive: [1] -1.35% | [2] -10.9% | [3] -3.5% | [4] -1.75% | [5] -2.5% | [6] -3.75%

NC(=O)c1ccccn1
inactive: [1] 20.7% | [2] -5.45% | [3] 15% | [4] 18.3% | [5] 0.75% | [6] 28.4%

COC(=O)C(N)CSc1ccc([N+](=O)[O-])cc1[N+](=O)[O-] (stereo unspecified)
inactive: [1] 37.5% | [2] 39.5% | [3] 40.2% | [4] 25.1% | [5] 16.1% | [6] 48.9%

CC1CCc2c(ccc3ccccc23)C1 (stereo unspecified)
inactive: [1] -0.25% | [2] -16.4% | [3] -3.55% | [4] -4.55% | [5] -16.8% | [6] -2.05%

O=CC1N=C1c1ccccc1 (stereo unspecified)
inactive: [1] 9.4% | [2] -0.05% | [3] 0.65% | [4] 18.3% | [5] 25.9% | [6] 16.1%

S=c1[nH]ncn1/N=C/c1ccccc1Cl
inactive: [1] 23.6% | [2] 37% | [3] 54.4% | [4] 22.9% | [5] -5.65% | [6] 37.6%

COC(=O)CCCN1C(=O)c2ccccc2C1=O
inactive: [1] -8.15% | [2] -12.7% | [3] -20.8% | [4] -69.8% | [5] 5.6% | [6] -3.95%

CC(C)COP(C)(=O)C(N)(C(F)(F)F)C(F)(F)F (stereo unspecified)
inactive: [1] 10.9% | [2] 8% | [3] 35.6% | [4] 25.8% | [5] 40.1% | [6] -12.4%

CCN(CC)c1ccccc1S(=O)(=O)O
inactive: [1] -5.45% | [2] -5.3% | [3] 2.9% | [4] -42.9% | [5] -6.85% | [6] -6.35%

Cc1cc(Cl)cc2c1NC(=O)C2(O)CC(=O)c1ccco1 (stereo unspecified)
inactive: [1] 6.55% | [2] -12.4% | [3] -13.8% | [4] 9.65% | [5] -11.7% | [6] -4.65%

S=C(c1ccccc1Cl)N1CCOCC1
inactive: [1] 18.2% | [2] -22.2% | [3] 14.7% | [4] 17.1% | [5] 20.1% | [6] 13.8%

CC(C)(C)/C(=N\O)c1ccccc1
inactive: [1] -8.8% | [2] -13.6% | [3] -23.3% | [4] -8.05% | [5] -17.4% | [6] -23.3%

COc1cc2c(cc1OC)C(c1c(Cl)cccc1Cl)=NCC2
inactive: [1] 13.1% | [2] 10% | [3] 41.4% | [4] 4.25% | [5] 42.6% | [6] 12.7%

O=C(O)C1CCCCC1C(=O)NCc1ccco1 (stereo unspecified)
inactive: [1] 5.25% | [2] 4.55% | [3] 4.05% | [4] 3.7% | [5] 25.4% | [6] 0.05%

O=C(c1ccccc1)N1OCCCc2ccccc21
inactive: [1] 17.5% | [2] 7.9% | [3] 19.2% | [4] 2.7% | [5] 13.3% | [6] 20.4%
